# About 79,000 compounds went through this panel and 15% of them were active in at least one assay; those are over-represented in the sample as a whole. Unmarked numbers belong to inactive results. Activity calls are given as the source filed them. No stated cut-off is given here; in the data, active means growth inhibition above about 70%; inactive means the rest.
# Experiments:
# [1] = NCI Yeast Anticancer Drug Screen. Data for the rad50 strain (AID 155);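 further: 0% = growth of vehicle-only cultures of the same strain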; conditions: S. cerevisiae rad50 strain growth inhibition, hits give high values
# In short: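 Genetically altered yeast (DNA repair pathway); compound treatment; growth inhibition vs vehicle ctrl.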
# [2] = NCI Yeast Anticancer Drug Screen. Data for the mec2-1 strain (AID 157); conditions: S. cerevisiae mec2-1 strain, hits give high values
# In short: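 Readout is yeast growth inhibition, normalised to vehicle-treated controls, in the mec2-1 strain exposed to compound.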
# [3] = NCI Yeast Anticancer Drug Screen. Data for the sgs1 mgt1 strain (AID 161);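 further: 0% = growth of cultures given vehicle only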; conditions: S. cerevisiae sgs1 mgt1 strain, hits give high values
# In short: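 Yeast cells carrying a defined DNA-repair defect were exposed to test compounds. Growth inhibition was measured relative to vehicle-treated controls.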
# [4] = NCI Yeast Anticancer Drug Screen. Data for the cln2 rad14 strain (AID 165);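 further: 0% = growth equal to vehicle treated cultures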; conditions: S. cerevisiae cln2 rad14 strain, hits give high values
# In short: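 Relative to vehicle controls, growth inhibition of compound-treated cln2 rad14 yeast was recorded.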
# [5] = NCI Yeast Anticancer Drug Screen. Data for the bub3 strain (AID 167); conditions: S. cerevisiae bub3 mutant strain, hits give high values
# In short: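 Yeast carrying a defined mutation is treated with each compound, and growth is compared with that of vehicle-exposed cells to give inhibition.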
# [6] = NCI Yeast Anticancer Drug Screen. Data for the mlh1 rad18 strain (AID 175); conditions: S. cerevisiae mlh1 rad18 strain growth inhibition, hits give high values
# In short: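 Test agents were incubated with a yeast strain of defined genotype (DNA damage repair defect). Inhibition of growth was derived by comparison with vehicle-exposed cultures.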
# [7] = at 5.0 µM (retest, dose inferred, filed as 0.5)
# [8] = at 50.0 µM (retest, dose inferred, filed as 5.0)
SMILES,"growth inhibition [1, 7]","growth inhibition [1, 8]",growth inhibition ([1]; at 50.0 µM),"growth inhibition [2, 7]","growth inhibition [2, 8]",growth inhibition ([2]; at 50.0 µM),"growth inhibition [3, 7]","growth inhibition [3, 8]",growth inhibition ([3]; at 50.0 µM),"growth inhibition [4, 7]","growth inhibition [4, 8]",growth inhibition ([4]; at 50.0 µM),"growth inhibition [5, 7]","growth inhibition [5, 8]",growth inhibition ([5]; at 50.0 µM),"growth inhibition [6, 7]","growth inhibition [6, 8]",growth inhibition ([6]; at 50.0 µM)
CCOC(=O)/C(=C/c1ccc(Cl)cc1)N(CC)CC,16%,15%,64.3%,-21%,20%,55.2%,2%,18%,54.3%,43%,58%,76.2% (active),9%,36%,64.8%,-13%,-2%,53.1%
Nc1ccc(CCCCCc2ccc(N)cc2)cc1,-3%,80% (active),98.6% (active),-9%,99% (active),99% (active),10%,96% (active),98.9% (active),1%,54%,98% (active),-6%,83% (active),98.7% (active),-1%,98% (active),98.7% (active)
CC(=N/NC(=S)NCC(C)C)/C(C)=N\Nc1ccc(Cl)cc1,2%,81% (active),95% (active),-1%,79% (active),73.2% (active),1%,91% (active),92.4% (active),-4%,79% (active),72.8% (active),-4%,82% (active),93.7% (active),0%,90% (active),92% (active)
Cc1ccc(S(=O)(=O)C(C#N)(CCC(=O)/C=C/c2ccccc2)CCC(=O)/C=C/c2ccccc2)cc1,1%,6%,16.2%,-4%,35%,2.35%,2%,-2%,26.9%,3%,4%,77.3% (active),-3%,-2%,-9.3%,1%,-28%,20%
CN(C)C(=O)/C=C/c1c[nH]c(=O)[nH]c1=O,-146%,-149%,-5.65%,-47%,-49%,-2.3%,-63%,-68%,1.05%,-58%,-64%,19.1%,-73%,-78%,-3.35%,-149%,-119%,2.75%
O=C1C=CC(=Nc2cccc3c2-c2ccccc2C3)O1,98% (active),99% (active),99.6% (active),99% (active),99% (active),99.6% (active),99% (active),99% (active),99.7% (active),88% (active),99% (active),99.4% (active),99% (active),99% (active),99.7% (active),99% (active),99% (active),85.6% (active)
CC(CN(C)C)C(/C=C/c1ccc(Cl)c(Cl)c1)=N\Nc1ccccc1 (configuration not stated),2%,96% (active),54.1%,-3%,98% (active),98.7% (active),3%,99% (active),49.3%,3%,96% (active),47.1%,-1%,91% (active),88.4% (active),9%,96% (active),64.6%
CCCCC(CC)CN1C(=O)C2C3C=CC(C3)C2C1=O (configuration not stated),-15%,-20%,32.5%,-9%,-20%,19.1%,-2%,-9%,39.2%,28%,-49%,-4.45%,3%,-26%,39.1%,-6%,-15%,7.15%
CNc1ccc([N+](=O)[O-])cc1,-4%,13%,43%,1%,9%,12.8%,-1%,11%,-5.2%,2%,1%,22.9%,-1%,14%,31.1%,0%,19%,10.3%
